An excerpt weighted towards active compounds, which were near 1.4% of everything screened.
BRCA1 expr act – BRCA1 expression activation. MCF7-BRCA1-FFLuc reporter, luminescence, 48 h; response scale: scaled: vehicle 0%, 10 µM genistein 100%. Potency, µM (top dose mostly 46.1 µM), for inactives: at the top dose activation, usual class: activators. hit rate 1.1% among 380,000. AID 624202; also: potency is read from the fitted curve at half-maximal effect; nearly all actives have a fitted effect of over 80% in size
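Luminescence from a BRCA1-driven firefly luciferase in MCF7 cells was read after 48 h compound exposure at 37 C. Data normalized against DMSO and a 10microM genistein activation control, then curve-fitted across the titration.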
p53 reactivation – re-activators of mutant p53 | AID 504706 | Potency, µM (titrated, usually from 92.2 µM), inactives show at the top dose activity change, positive = activation, usual class: activators | hit rate 0.063% among 320,000 | H1299 p53-A138V BP100-luciferase reporter, luminescence, 24 h; also: potency is read from the fitted curve at half-maximal effect; % of control where 0% means no effect; nearly all actives have a fitted effect of over 45% in size
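p53-null H1299 cells stably carrying temperature-sensitive p53-A138V and a BP100-luciferase reporter were pinned with compounds (4-point, 1:5 series) and held 24 hrs at 37 deg C. Luminescence was read 10 min after detection reagent.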
TCR act – activators of T cell receptors. 330,000 tested, under 10 active. Potency, µM (top dose mostly 9.22 µM), without a hit: top-dose activation of IL-2 secretion, usual class: activators. primary human leukocytes, anti-CD3, IL-2 HTRF, 48 h; also: % of control where 0% means no effect
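Primary human leukocytes were stimulated with a-CD3 beads plus compounds for 48 hr without co-stimulation; secreted IL-2 was quantified by HTRF using a-IL-2-K (europium cryptate) and a-IL-2-d2, excited at 320nm with acceptor emission read at 665nm.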
uPA generation – blocks generation of uPA at the cell surface; cell surface uPA generation assay, qHTS; Potency, µM (doses to about 38.3 µM), inactives show at the top dose activity change, negative = inhibition, hits mostly inhibitors; hit rate 0.31% among 330,000; active = well fitted inhibition curve with a large enough effect; inconclusive = small, poorly fitted or top-dose-only effect; inactive = no such curve, though single readings can be large or run the other way; tested in mouse RAW 264.7 cells; also: potency is read from the fitted curve at half-maximal effect; % is scaled to controls: 0 for no effect and ±100 for the full control effect; nearly all actives have a fitted effect of over 55% in size
IL2 activator – activators of IL-2; IL-2 activation reporter assay, cell-based qHTS; stimulated with anti-CD3/CD4/CD28 beads; in transgenic mouse T cells; activation, % (series mostly up to about 46 µM); AID 652025; hit rate 0.065% among 360,000; in the data active = activation above about 50%; inconclusive = mostly about 30% to 49%; also: 0% is about no effect
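EGFP and DsRed fluorescence is measured by plate cytometry in unstimulated transgenic mouse T cells exposed to compound for 60 minutes, then stimulated 18 hours at 37 degrees C with anti-CD3/anti-CD4 beads plus anti-CD28.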
* hit, by the source's call; ? = inconclusive; · = no result shown; [ ] = dose if it differs, or a comment. Unless noted, calls follow the shape of the dose curve; as a rule, active = well fitted curve in the direction sought with a large enough effect; inconclusive = small, poorly fitted or top-dose-only effect, or another doubt; inactive = no such curve, though single readings can be large; an effect the other way counts as inactive or inconclusive.

SMILES	BRCA1 expr act	p53 reactivation	TCR act	uPA generation	IL2 activator
CCCn1cnc2c(SCCc3ccccc3)nc(N)nc21	12.6µM*	·	5.8%	-3.0%	0.6
CCCCNc1c(-c2ccc(OC)c(SC(C)CC)c2)nc2ccc(C)cn12 (centres undefined)	-82.1%	-0.5%	-7.5%	?	-0.7
O=C(CCCn1c(=O)[nH]c2ccsc2c1=O)N1CCN(c2cccc(C(F)(F)F)c2)CC1	6.2%	·	·	·	·
COc1ccc(CNC(=O)CSc2ncc3c(n2)-c2ccc(Cl)cc2N(Cc2ccccc2)S3(=O)=O)cc1	-6.2%	·	·	·	·
COCCCNC(=O)COc1ccc(Br)cc1Cl	12.6µM*	?	0.3%[46.1 µM]	1.9%	1.0
Cc1cccc(NC(=O)c2ccc3snnc3c2)c1C	6.9%	·	·	·	·
Cc1ccc(C(=O)N2CCc3ccccc32)cc1	11.2µM*	?	-1.7%[46.1 µM]	-10.5%	2.9
O=C(Nc1ccccc1Cl)c1ccn[nH]1	12.6µM*	13.5%	6.7%	-2.7%	-0.2
COc1ccc(Nc2nc(-c3sc(C)nc3C)cs2)cc1	-39.7%	8.3%	·	?	0.6
COc1cccc(NC(=O)Nc2ccccc2Br)c1	10µM*	8.4%	5.0%	3.7%	-2.3
O=c1c(-c2ccc(F)cc2)coc2cc(O)ccc12	11.2µM*	?	-1.6%	-23.6%	-1.5
CC(C)C(=O)Nc1nnc2n1CCS2	8.0%	·	·	·	·
O=C(NCCCN1CCCC1=O)c1cc2c(s1)CCCCC2	11.2µM*	13.2%	-1.9%	0.3%	1.4
COc1ccc(NC(=O)c2oc3ccccc3c2NC(=O)C23CC4CC(CC(C4)C2)C3)c(OC)c1	6.9%	·	·	·	·
Clc1ccc(CCNc2ncnc3nc[nH]c23)cc1	?	14.8%	7.5%[46.1 µM]	-19.2%	-4.3
COc1ccc(-n2c(=O)c3c(c4cc(OC)ccc4n3C)n(CC(=O)N3CCCC3)c2=O)cc1	0.5%	·	·	·	·
COc1cc2c(cc1N)-c1ccc(N)cc1C2=O	10µM*	·	·	·	-0.5
O=S(=O)(Nc1cc(Br)cc2cccnc12)c1ccccc1	-52.7%	·	·	·	·
CCc1ccc(-c2csc(-c3c[nH]c4ccccc34)n2)cc1	4.0%	20µM*	-4.3%[46.1 µM]	6.0%	-0.7
CCC(C)Sc1cc(-c2nc3ccc(C)cn3c2NCc2ccccc2)ccc1OC (centres undefined)	-95.4%	·	4.1%	4.47µM*	-0.7
Cc1cc(C)c2nc(N3CCCC(C(=O)NCCCN4CCOCC4)C3)sc2c1 (centres undefined)	70.9%	21.9%	0.3%	-2.1%	3.3
O=C(Nc1cccc(Cl)c1)c1cnc[nH]1	7.94µM*	?	-1.6%	-1.2%	1.0
COc1cccc(C(=O)Nc2c3c(nn2-c2ccc(C)cc2C)CS(=O)(=O)C3)c1OC	18.7%	·	·	·	·
NN=C1c2cc(S(=O)(=O)NCCO)ccc2-c2ccc(S(=O)(=O)NCCO)cc21	16.1%	·	·	·	·
Cn1cccc1-c1nc2ccc(NC(=O)c3ccc([N+](=O)[O-])cc3)cc2[nH]1	-0.2%	-0.5%	3.9%	-7.3%	-0.6
SMILES	BRCA1 expr act	p53 reactivation	TCR act	uPA generation	IL2 activator
CN1/C(=C/c2cccc[n+]2CCO)Sc2ccccc21	-18.2%	·	·	1.4%	2.2
Cc1cc(Nc2cccc(Br)c2)n2c(nc3ccccc32)c1C#N	7.6%	·	·	·	·
COc1cccc(C(=O)N(Cc2ccco2)c2ccccn2)c1	25.6%	·	·	·	·
CNc1oc(-c2cccs2)nc1C#N	-0.4%	0.5%	-2.4%	0.8%	-3.7
C#CCOc1ccc(/C=C2\SC(=S)N(Cc3cccnc3)C2=O)cc1	-76.2%	35.5µM*	-1.1%[46.1 µM]	1.2%	-0.4
Cc1ccc(C(=O)c2cn(Cc3cc(C)ccc3C)c3nc(C)ccc3c2=O)cc1	-45.2%	·	·	·	·
CC(=Nc1ccc(Br)cc1)c1sc2ccccc2c1O	3.98µM*	?	2.4%	?	-0.1
Fc1ccc(-c2nc(-c3c[nH]c4ccccc34)cs2)cc1	8.4%	·	·	·	·
Cc1ccn2cc(-c3ccc(Br)cc3)nc2c1	-17.3%	2.7%	2.1%	2.82µM*	1.1
COc1ccc(C2=NOC(CNC(N)=S)C2)cc1 (centres undefined)	3.16µM*	?	-1.8%	-22.8%	-1.9
Cc1ccc(NC(=O)C2CCCN(S(=O)(=O)c3c(C)nn(C)c3C)C2)c(C)c1 (centres undefined)	-14.7%	·	·	·	·
COC(=O)C(Cc1ccc(O)cc1)N1Cc2ccccc2C1=O (centres undefined)	10µM*	?	-2.6%	-3.7%	-1.0
CC(C)C(=O)Nc1ccc(NC(=O)c2ccccn2)cn1	2.51µM*	1.4%	0.2%	-4.3%	-0.8
CCN1/C(=C/c2ccc3cc(C)ccc3[n+]2CC)Sc2cc(C)c(C)cc21	-52.1%	-4.3%	3.5%	-17.9%	0.7
O=C(NC1CCCCC1)c1cc(-c2cccc(Cl)c2)on1	4.47µM*	19.3%	-0.5%	-0.2%	-1.6
Cc1oncc1-c1cn2ccccc2n1	11.2%	4.6%	-6.2%	-0.9%	-2.5
Oc1c(C=Nc2ccccc2)sc(=S)n1Cc1ccccc1	0.0%	-2.1%	-1.4%	-0.3%	71.4*
CCC(=O)N1c2ccc(S(=O)(=O)NCc3ccc(F)cc3)cc2CC1C (centres undefined)	-9.4%	·	·	·	·
O=C(CSc1nnc(-c2ccc(O)cc2)o1)N1CCOCC1	83.0%	?	-3.0%	0.0%	-1.5
CC(NC(=O)CN1C(=O)COc2ccc(S(=O)(=O)N3CCCCCC3)cc21)c1ccccc1 (centres undefined)	-3.7%	·	·	·	·
Cc1c(C(=O)O)cccc1-c1ccc(C=O)o1	7.94µM*	?	-1.1%[46.1 µM]	3.3%	0.4
COc1cc(OC)c2c(-c3ccccc3)cc(=O)oc2c1C(CCN1CCCCC1)c1ccc(N(C)C)cc1 (centres undefined)	-20.8%	-0.7%	-4.1%	10µM*	-3.5
CC1CCCC(C)N1CCCNC(=O)c1ccc2nc(N3CCCCC3)sc2c1 (centres undefined)	54.3%	22.1%	-3.1%	?	-3.4
O=C(CCC(=O)c1ccc[nH]1)c1ccc(Cl)cc1	7.08µM*	25.6%	0.5%	1.4%	-0.9
Oc1ccc(Cl)cc1C1C=C(c2ccc3c(c2)OCO3)NC(c2cc(Br)ccc2F)N1 (centres undefined)	-40.3%	·	·	·	·
CC(=O)NCCCN(Cc1ccc(Cl)c(Cl)c1)c1ccc(Br)cn1	-27.6%	·	·	·	·
O=C(Nc1ccc2[nH]ccc2c1)c1cccs1	3.16µM*	?	-11.5%	7.08µM*	-0.4
COCCn1c(=S)[nH]c2sc3c(c2c1=O)CCC(C)C3 (centres undefined)	-21.1%	?	-1.1%	-1.5%	0.1
CCC(=O)Nc1cccc(-c2cc3ccccc3oc2=O)c1	10µM*	5.0%	·	-5.5%	0.0
